The supplement of paper PMC6555819

Legend:
Experiment in all cases: PBM binding z-score (relative to random genomic background probes); higher = stronger binding; sequences stand for … in GC…GCGATTGACAGCGTAGAATGAAGG
[1] = tested on: RARb homodimer (NR concentration 270 nM)
Summary of the method: (§1)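 Binding buffer was PBS pH 7.4 with 2% milk, 0.02% Triton X-100, 1 mM DTT, 0.2 mg/mL BSA and 0.4 mg/ml salmon testes DNA. In it, ligand-free nuclear receptor dimers were incubated 1 h on custom Agilent 4×180K protein-binding microarrays carrying double-stranded probes. Antibodies against each partner (one per run) detected binding, and z-scores were calculated against random background probes after regression normalization of scanned fluorescence.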

[2] = tested on: RARg:RXRa (NR concentration 270 nM, RXRa partner concentration 90 nM)
Summary of the method: as §1

[3] = tested on: RARg homodimer (NR concentration 270 nM)
Summary of the method: as §1

[4] = tested on: RXRa DBDmut IVT, anti-RXR (DBD mutation: RXRa K156A/R161A, NR concentration 90 nM)
Summary of the method: as §1

[5] = tested on: RXRa homodimer (NR concentration 180 nM)
Summary of the method: as §1

[6] = tested on: THRa:RXRa (NR concentration 90 nM, RXRa partner concentration 90 nM)
Summary of the method: as §1

[7] = tested on: THRa homodimer (NR concentration 90 nM)
Summary of the method: as §1

[8] = tested on: VDR:RXRa (NR concentration 270 nM, RXRa partner concentration 90 nM)
Summary of the method: as §1

[9] = tested on: VDR homodimer (NR concentration 270 nM)
Summary of the method: as §1

Sequence	PBM binding z-score [1]	PBM binding z-score [2]	PBM binding z-score [3]	PBM binding z-score [4]	PBM binding z-score [5]	PBM binding z-score [6]	PBM binding z-score [7]	PBM binding z-score [8]	PBM binding z-score [9]
TGTTGTAGATCAAAGGTTAAGAAAGCCGAAGCCT	1.46	2.08	1.36	-0.391	2.85	1.34	-0.597	1.44	-0.249
AGAATGAGGTTATACGTAGATCAGGGCAGAAAGT	1.33	1.72	1.08	1.89	2.36	2.43	1.05	1.67	1.47
CCGAGTACGTTATGGGGCATTCAGGCAACGGTGA	0.358	-0.121	-0.0152	3	-0.121	0.188	-0.521	0.216	1.4
CCTAGTTGGTCAAGGTTACACACGCTATAGGTAC	2.15	1.49	1.86	1.24	1.48	2.16	1.78	1.5	1.42
ATCGAAAGGTCGAGGTGAGTATTGAGAAAGGGAA	3.11	4.2	3.88	0.619	4.12	2.93	0.768	2.46	0.377
ACTCGGAGGACAAAGGTCAGAGCGACGCCAGTGA	4.63	6.19	5.38	1.24	5.37	3.66	0.5	3.47	1.18
GATACAGGGCCAGCTAGAGGCCAGAGTATGGAAA	0.561	0.806	0.594	-1.03	-0.349	-0.394	-0.861	-0.843	-0.246
TCTAGATGGTCAAAGGTCACACACTCGAAATGCG	4.98	7.31	5.87	1.9	8.64	3.96	1.9	5.33	2.51
CATCGGAGGACAACAGGAGGTCAGAGCTGCCAGA	3.62	3.59	3.48	0.373	2.29	3.01	1.31	2.21	1.1
ATATGTAGGTTACATCCGGGGCATTCAGGCTATG	1.23	1.76	1.3	0.51	1.12	1.83	0.704	1.23	0.977
TCATATAGGTAATACAGGTGAAAGTCGGCATCTA	0.693	0.799	0.796	1.54	1.44	1.1	0.471	1.31	-0.0243
AATACAGGGTCTCTAGGCCAGAGTAGGTACGAAT	0.256	0.0798	0.292	-0.254	-0.15	0.0248	-0.0749	-0.299	0.143
CCAGGCAGGTGAGAAGGTAACTCAGCCTCGATTA	0.294	0.181	-0.0537	-0.754	0.145	0.198	-0.116	-0.539	-0.279
CCTTACGGGTCACTGACAGGTGATAGCATTTGGA	3.85	5.63	4.84	2.09	6.14	3.23	0.557	4.2	1.31
CCTCAGAGGACAACAGGAGGTCAGAGCTGCCAGA	3.94	4.09	4.83	1.36	2.06	2.79	0.791	2.34	1.29
ACTAGCAGGCCAAGTTTGGGTCACTCAAACAAAG	2.42	2.46	1.72	-0.26	0.865	2.54	0.952	0.525	0.495
AGTCAAAGTTCAGGACAAGGTAACGTAAAGCACG	3.29	5.05	5.13	3.14	3.26	4.05	2.59	2.55	2.15
TGTCAAAGTTCAAAGGTAACGCAAGTATCCACAC	3.97	6.5	6.22	4.42	7.38	3.23	0.0532	5.17	4.37
ACTTACGGGTCAACGAGGTGATAGCACGCGTATA	2.98	5.26	4.83	2.19	5.47	3.86	0.952	6.61	1.81
TCATATAGGTAAAAAGTGAAAGTCGGTGTGGTAA	0.0434	0.226	-0.0939	2.01	0.563	-0.0757	-0.132	0.783	0.435
CCTTACGGGTCATGGTTATAGCACGGGTGGTACG	3.03	4.4	3.82	0.187	4.81	2.67	-0.082	3.23	0.582
ATAAGTAGGTTAGCTGGGGTCATTCAGACTAGGC	3.84	4.16	2.94	1.95	5.34	5.32	3.54	5.98	4.63
GGAACGAGGGGATTCGAGTTGATAGCATGGCGAT	-0.999	-0.337	-0.0526	-0.0556	-0.258	0.618	-0.631	0.173	0.0927
AGAATGAGGCTATACGTAGATCAGGGAAGAAAGT	-0.0625	0.222	0.232	-0.0879	-0.0272	0.084	-0.165	-0.45	-0.0917
TCTTGTAGATCAACGGGAGGTTAAGAAAGATCGA	0.654	1.49	0.307	0.748	1.06	1.11	-0.165	0.477	-0.124
CGTCCAAGGCCAATGCTAGGTCAGTGAAAGCATT	2.64	2.16	1.94	0.513	0.218	2	0.569	0.034	0.135

Sequence	PBM binding z-score [1]	PBM binding z-score [2]	PBM binding z-score [3]	PBM binding z-score [4]	PBM binding z-score [5]	PBM binding z-score [6]	PBM binding z-score [7]	PBM binding z-score [8]	PBM binding z-score [9]
ATCTCTAGGTAAAGTTCCGTGAAAGATCGATAGA	-0.0472	0.28	0.381	0.35	0.0302	0.529	0.224	0.335	0.431
TCTCGGAGGACACGCAGGTCAGAGCTTTCCAGAG	2.81	2.47	3.04	0.783	1.05	2.63	1.06	1.58	1.2
AGAGCGAGGGCAATGAGTTGATAGCACGGGTGGC	0.903	1.19	1.31	1.48	0.736	0.613	-0.514	4.97	2.82
TGAATGAGGTAATAAGATCAGGGAACGTTGCAAA	-0.532	0.204	0.306	-1.15	0.365	0.991	-0.205	-0.334	-0.404
ATCTCTGGGTAACCAAGTTCAGTGAATGCCGAAC	1.28	0.665	0.596	0.665	0.412	1.46	0.335	4.32	2.64
TCTTGTAGATCAAGCAGGTTAAGTAAGCCTGAGT	0.0988	-0.201	-0.463	0.439	0.0943	0.33	-0.503	0.507	-0.0277
CCTAGTTGGTCAGGAGGTAACACACCGGATATGA	1.01	0.732	0.881	-0.282	0.455	0.766	0.712	0.461	0.75
CCTAGCAGGCCAATCTTGGTCACTCAAGGCTTGA	0.0668	-0.196	0.118	-0.0196	-0.417	0.909	-0.83	-0.601	-0.655
AGAATGAGGTTAAGATCAGGGCAACAGAATACAT	2.23	3.86	1.76	1.17	2.78	3.57	1.44	2.23	0.984
ATCGAAAGGTCGAAGGTGAGTAGACCCACCCGAA	2.17	4.35	4.04	1	5.53	1.87	-0.399	2.43	-0.0656
CTAACTAGGTCATCCAGGACAGTGAATACATTGA	2.94	4.11	4.62	2.34	3.07	3.84	2.16	4.72	2.32
TCTAGTTGGTCACGGCGGTCACACACGACGGGTA	2.92	2.1	2.76	0.889	1.34	0.79	0.372	1.82	0.652
GGAACGAGGGCAAGCTGATAGCAGAGTTTGATGG	0.957	1.17	1.95	1.68	0.6	0.878	-0.593	0.0958	1.03
AGAATGAGGTTATTGAGATCAGGGAATTGCGGTC	1.07	1.43	0.831	2.21	2.16	2.45	1.01	3.35	1.28
CCTGCTAGGTCATGCTCAGCTAATCTACAGTATG	2.76	3.89	4.39	2.05	2.4	2.57	0.87	1.33	0.178
ACTAGTTGGTCAGCTGAGGTTACACACAATTCGG	2.03	1.46	1.69	0.642	1.31	3.86	1.97	1.59	1.01
ATCGAACGGTCGAAGGTGAGTATACCCACCCGAA	0.62	0.884	0.957	-1.05	0.717	-0.016	-0.481	-0.202	-0.147
TGAATGTGGTTAAAGATCAGGGAACGTGGCGTCG	-0.107	0.0115	-0.196	-0.526	0.126	-0.141	-0.0512	-0.219	-0.00679
GCTTGTAGATCACGGTTAAGAAAGACTAAGCTAA	-0.369	-0.304	-0.36	0.053	-0.526	-0.523	-1.01	-0.34	-0.582
TCGAGTAGGTTATTCGGGGCATTCAGCCAACATA	0.766	0.44	0.448	0.744	0.31	2.61	0.314	4.03	0.9
CCTGCTAGCTCAATGGTCAGCTAAAGCAGCTCGC	0.464	-0.547	-0.75	0.0586	-0.756	-0.535	-0.555	-0.686	-0.94
CCTGCTAAGTCATGGTCAGCTAATCTACAGTATG	0.142	0.135	0.315	0.518	0.0599	-0.13	-0.892	-0.252	-0.337
TCGAGTAGGTTAGTCGGGGCATTCCGCCAACATA	0.291	-0.0295	-0.243	0.165	0.00868	1.05	-0.473	2.1	-0.0294
CCTAGCAGGCCGATCTGGGTCACTCAAGGCTTGA	1.59	0.546	0.594	-0.129	0.768	2.97	0.256	0.114	-0.162
CGTCCAAGGGCAAGGTCAGTGAAAGAGACTCGAA	3.82	3.23	4.43	1.07	2.23	2.9	1.11	1.59	1.21
GAAACGAGGGCATTCGAGTTGATAGCATGGCGAT	0.628	1.26	1.38	3.03	1.09	3.47	-0.43	3.97	3.34
